GPR151 activ – activates the human receptor GPR151. Q8TDV0. PathHunter beta-arrestin GPR151 cells, luminescence. activation, % at 11.2 µM. 650,000 compounds, 1% hits; in the data active means activation above about 4.9%;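 further: 0% = median of compound wells and 100% = cells with positive control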
TEAD-YAP inh – TEAD-YAP interaction inhibition; inhibition, % at 9.12 µM; HEK-TIYL cells, TEAD-Gal4/YAP UAS-luciferase luminescence; AID 1259422; 640,000 compounds, 1.4% hits; in the data active means inhibition above about 32%;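 further: 0% = median of test compound wells and 100% = reference inhibitor wells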
MITF primary – blocks human microphthalmia-associated transcription factor. inhibition, % at 2.6 µM. 650,000 compounds, 0.91% hits. AID 1259374. O75030. AlphaScreen MITF homodimerization, bead proximity signal; in the data active means inhibition above about 50%;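 further: 0% = vehicle wells with protein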
FBW7 activator – activators of human E3 ligase FBW7 | Q969H0 | AlphaScreen FBW7–phospho-cyclin E peptide binding, activator screen | normalized activity (activation), % at 26.1 µM | 650,000 compounds, 0.13% hits; in the data active means normalized activity above about 1.9%;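 further: purified mutant Fbw7 with reduced substrate affinity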
Target sequence (Q969H0 whole entry, looked up): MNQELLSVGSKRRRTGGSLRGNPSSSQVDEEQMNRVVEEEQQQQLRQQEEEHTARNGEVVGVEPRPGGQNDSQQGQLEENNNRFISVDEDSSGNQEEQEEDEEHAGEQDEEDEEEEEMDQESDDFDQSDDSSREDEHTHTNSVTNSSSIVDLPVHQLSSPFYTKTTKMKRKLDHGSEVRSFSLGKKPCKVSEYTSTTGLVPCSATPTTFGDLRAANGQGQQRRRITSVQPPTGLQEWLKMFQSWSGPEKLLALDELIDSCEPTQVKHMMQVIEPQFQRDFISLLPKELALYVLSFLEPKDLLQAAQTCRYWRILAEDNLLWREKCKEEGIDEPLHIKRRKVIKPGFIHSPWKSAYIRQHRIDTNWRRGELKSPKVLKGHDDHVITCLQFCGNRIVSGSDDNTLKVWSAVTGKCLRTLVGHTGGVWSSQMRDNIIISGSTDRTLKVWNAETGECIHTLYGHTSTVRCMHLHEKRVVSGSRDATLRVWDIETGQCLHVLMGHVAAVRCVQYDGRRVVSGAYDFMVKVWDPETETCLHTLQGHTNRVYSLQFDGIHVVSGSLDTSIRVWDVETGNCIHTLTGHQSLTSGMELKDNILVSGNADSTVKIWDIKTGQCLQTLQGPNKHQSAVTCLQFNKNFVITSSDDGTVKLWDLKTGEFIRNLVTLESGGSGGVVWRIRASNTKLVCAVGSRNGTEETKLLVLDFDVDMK
MITF confirm – confirmation of human MITF inhibitors; shares compounds with MITF primary; AlphaScreen MITF homodimerization, biotin/His-MITF beads; inhibition, % at 2.6 µM; 4,700 compounds, 16% hits; AID 1259372;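 active means inhibition above a cutoff derived from the DMSO control wells, cut at about 28% in these data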;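 further: 0% = MITF dimer wells with DMSO only; inhibitors lower the bead chemiluminescence by keeping MITF from dimerizing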
AlphaScreen DR – counter-screen: compounds optically interfering with AlphaScreen. 480 compounds, 6% hits. IC50, µM. shares compounds with MITF primary. AlphaScreen optical interference counterscreen, cell-free; call rule not given here
AS interf ctr – optically interferes with AlphaScreen signal. inhibition, % at 2.6 µM. 4,700 compounds, 7.6% hits. LysRS AlphaScreen counterscreen, signal interference, triplicate. AID 1259376. shares compounds with MITF primary;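 active means inhibition above a cutoff derived from the DMSO control wells, cut at about 30% in these data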
Numbers without * were called inactive; . = no result shown. Shown are actives, neighbours in structure and some others; about 3.5% of the full set was active somewhere.

SMILES	GPR151 activ	TEAD-YAP inh	MITF primary	FBW7 activator	MITF confirm	AS interf ctr	others
CCCC(=O)NC(=S)Nc1cccc(OC)c1	-1	-40	27	1	.	.
CCC(C)c1ccc(OCCN2CCN(CC)CC2)cc1 (stereo not given)	1	3	56*	0	8	11
COc1cc([N+](=O)[O-])cc(/C=N/NC(=O)c2cc(-c3ccccc3)n[nH]2)c1O	0	2	22	0	.	.
CC(=O)c1sc2nc(-c3cccs3)ccc2c1N	-1	-28	51*	0	10	12
c1ccc(CN2CCN(Cc3ccc4c(c3)OCO4)CC2)nc1	1	0	63*	0	-7	-1
COc1cc(CNc2ccc3ncc(-c4cccc5cccnc45)n3n2)cc(OC)c1OC	0	-1	-15	0	.	.
O=C(CNCCN1CCOCC1)Nc1ccc(N2CCCC2)cc1	2	6	73*	0	29*	60*
O=C(CNCCc1ccc(Cl)cc1)Nc1ccccc1N1CCOCC1	0	-13	65*	0	-1	18
Cc1ccc(-c2cc(C(=O)Nc3ccccc3Br)c3ccccc3n2)cc1	0	-14	56*	0	8	11
O=C1CCCC/C1=C\Nc1ccc([N+](=O)[O-])cc1Br	0	-14	-1	0	.	.
CCOC(=O)c1c(-c2ccc([N+](=O)[O-])cc2)csc1NC(C)=O	0	-7	17	0	.	.
O=C(c1ccccc1Br)N1CCN(c2ccccn2)CC1	2	-5	-1	0	.	.
Cc1cccc2nc(CN3CCN(c4ccc(F)cc4)CC3)cn12	-1	1	72*	0	-14	2
CCN(CC)C(=O)C1CCCN(c2nc(NCCN3CCOCC3)c3ncn(C(C)C)c3n2)C1 (stereo not given)	-1	7	-2	0	.	.
CCOc1ccccc1CN1CCN(Cc2ccc3c(c2)OCO3)CC1	1	2	52*	0	4	0
CCN(CC)C(=O)CN(c1ccc(Cl)cc1)S(=O)(=O)c1ccc(OC)cc1	-2	-2	-5	0	.	.
CC1CC(C)CN(C(=O)C(C)N(C)CC(=O)Nc2ccc(Cl)cc2)C1 (stereo not given)	0	7	51*	0	8	10
O=C1NN(c2ccc(Cl)cc2)C(=O)/C1=C\c1ccc(F)cc1	1	0	-11	0	.	.
Nc1cc(Nc2ccccc2CO)c(C(F)(F)F)cn1	0	5	-6	0	.	.
O=C(NC1CCCCC1)N1CCN2C(=O)[C@@H]3C[C@@H](O)CN3C(=O)[C@H]2C1	0	5	80*	0	73*	-9	AlphaScreen DR=>6.5
CC1Cc2cc(S(=O)(=O)CCC(=O)Nc3cccc(F)c3)ccc2N1C(=O)C1CC1 (stereo not given)	1	8	-1	0	.	.
O=C(/C=C/c1ccco1)NC(=S)Nc1ccc(Cl)c(C(=O)O)c1	0	-2	76*	0	64*	10	AlphaScreen DR=>6.5
COc1cc(OC)cc(C(=O)N2CCN(Cc3cc(OC)c(OC)cc3OC)CC2)c1	3	-2	49	0	.	.
CCc1nc2ccccc2c(NC(=O)CNC(C)(C)CC(C)(C)C)c1C	1	1	70*	0	14	-6
Fc1cccc(F)c1CNCC1NCCc2ccccc21 (stereo not given)	1	8	78*	0	-3	9
SMILES	GPR151 activ	TEAD-YAP inh	MITF primary	FBW7 activator	MITF confirm	AS interf ctr	others
COc1ccc(/C=N/NC(=O)c2cc(-c3cccn3C)n[nH]2)cc1OC	-1	6	78*	2.1*	-6	17
O=C(Nc1ccc(N2CCOCC2)cc1)c1ccnc(Nc2ncccn2)c1	4	-7	59*	0	84*	-11	AlphaScreen DR=>7.1
c1cc2c(cc1CNCC1CCCCC1)OCO2	-1	-8	58*	0	9	11
O=C(Cn1cnc2ccccc21)NCC1CCC2(CCN(C(=O)c3ccncc3)CC2)O1 (stereo not given)	1	-10	-19	0	.	.
Cc1nc(N2CCN(Cc3ccc4c(c3)OCO4)CC2)c2c(C)c(C)sc2n1	3	15	74*	0	7	7
COc1ccccc1C(=O)Nc1ccc(N2CCOCC2)cc1N1CCOCC1	-1	-3	4	0	.	.
CCOc1ccc(C2C(C#N)=C(N)OC3=C2C(=O)CCC3)cc1 (stereo not given)	0	-6	54*	0	3	-4
CCCCOC(=O)c1ccc(NC(=O)c2cc(-c3ccc(Br)cc3)nc3ccccc23)cc1	0	-1	57*	0	10	9
COc1cccc(OC)c1C(=O)N1CCN(Cc2ccccc2Br)CC1	1	10	63*	0	2	7
COc1cc(/C=C/C(=O)Nc2nnc(C(F)(F)F)s2)cc(OC)c1OC	-1	10	52*	0	5	13
OC(CN1CCOCC1)Cn1c2ccc(Cl)cc2c2cc(Cl)ccc21 (stereo not given)	0	-7	-3	0	.	.
CCCCC(=O)N(CCn1cccn1)c1nc2c(F)cccc2s1	0	0	-2	0	.	.
Cc1ccc(N2NC(=O)/C(=C/c3ccc(-c4ccc5c(c4)C(=O)NC5=O)o3)C2=O)cc1C	0	3	11	0	.	.
Cc1c(Cl)cccc1NC(=O)CNCC1CCCCC1	1	1	33	0	.	.
CC(C)CC(=O)N1CCN(Cc2ccccc2C(F)(F)F)CC1	0	2	58*	0	4	17
CCOC(=O)N1CCN(Cc2cccc(OC)c2OC)CC1	0	13	-10	0	.	.
CC1CCCCN1C(=O)c1cc2nc(-c3ccc([N+](=O)[O-])cc3)cc(C(F)(F)F)n2n1 (stereo not given)	0	9	10	0	.	.
O=C(Cc1ccc(F)cc1)Nc1cc(Nc2ccccc2-c2nn[nH]n2)c(C(F)(F)F)cn1	-1	-3	2	0	.	.
O=C(NCCc1ccc(O)cc1)c1cccc(-c2cccs2)c1	1	4	52*	0	41*	4	AlphaScreen DR=>6.3
O=C1CCCN1CCCNc1cc(N2CCOCC2)ncn1	0	-4	1	0	.	.
COc1ccc(CN2CCN(Cc3cccc4ccccc34)CC2)cc1	0	10	57*	0	21	19
O=C(c1cc(Cc2ccccc2)no1)N1CCSCC1	0	-1	-8	0	.	.
CCN1CCN(CCNC(=O)CCN2N=C(c3ccc(OC)cc3)CCC2=O)CC1	0	-2	-1	0	.	.
Cc1ccc(N(C(=O)c2csnn2)C(C(=O)NC(C)(C)C)c2ccco2)cc1 (stereo not given)	-1	7	26	0	.	.
CCCOC(=O)C(C)Nc1n[nH]c(=S)[nH]c1=O (stereo not given)	0	-3	55*	-1	-1	20
Cc1cc(NC(=O)COC(=O)c2ccc(NC(N)=O)cc2)ccc1Br	-1	-5	52*	0	-5	1
CCCCC(=O)N1c2ccccc2NC2=C(C(=O)CCC2)C1c1ccc([N+](=O)[O-])cc1 (stereo not given)	3	4	3	0	.	.

Assay outcomes (PubChem)
